Results published in PubChem BioAssay (EPA / NIEHS).
Results filed as inconclusive are left out. Where a structure was tested more than once in an assay, its records may differ in their call. Calls of active or inactive are those of the source. The calls were made as follows, unless noted: active = hit-call score of the fitted dose curve at least 0.9, where 1 is the maximum; inactive = score below 0.9.

Key:
[1] = biological target: human RAR-related Orphan Receptor gamma (RORg), RORC (gene 6097) (UniProt P51449); test: ATG_RORg_TRANS: Attagene TRANS-FACTORIAL HepG2 Assay for human RAR-related Orphan Receptor gamma (RORg) (AID 2283011; active = hit-call score of the fitted dose curve at least 0.9, where 1 is the maximum)
In short: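 Readout: reporter transcript induction (RT-PCR, fluorescent primer extension, capillary electrophoresis) after 24 h compound exposure of transiently transfected HepG2 cells carrying a RORg-Gal4 chimera and GAL4-UAS reporters; DMSO served as baseline, with increasing signal fitted.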

[2] = biological target: human Retinoid X Receptor beta (RXRb), RXRB (gene 6257) (UniProt P28702); test: ATG_RXRb_TRANS: Attagene TRANS-FACTORIAL HepG2 Assay for human Retinoid X Receptor beta (RXRb) (AID 2283013; active = hit-call score of the fitted dose curve at least 0.9, where 1 is the maximum)
In short: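 Chimeric receptor-Gal4 activity was assessed in transiently transfected human HepG2 cells after 24 h exposure. Transcripts from GAL4-UAS reporters were quantified by fluorescent RT-PCR and capillary electrophoresis, with DMSO as negative control and baseline.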

[3] = biological target: human Thyroid Receptor alpha (THRa1), THRA (gene 7067) (UniProt P10827); test: ATG_THRa1_TRANS: Attagene TRANS-FACTORIAL HepG2 Assay for human Thyroid Receptor alpha (THRa1) (AID 2283014; active = hit-call score of the fitted dose curve at least 0.9, where 1 is the maximum)
In short: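 HepG2 cells transiently transfected with multiplexed GAL4-UAS reporter units for exogenous chimeric THRa1-Gal4; reporter mRNA measured 24 h after dosing by RT-PCR, 6-FAM labelling, HpaI digestion and capillary electrophoresis. Gain-of-signal fitted versus DMSO baseline.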

[4] = read-out: E-selectin (Homo sapiens) (UniProt P16581); test: BSK_3C_Eselectin: BioMAP Diversity Plus: 3C Assay for Eselectin Biomarker Activity (AID 2283015); conditions: primary human endothelial cells (HUVEC); actives raise or lower the signal
In short: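 Primary human umbilical vein endothelial cells (3C system) were dosed with chemical and cell-surface E-selectin measured by ELISA 24 h later. Bidirectional curve fitting used DMSO as negative control and baseline.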

[5] = read-out: Interleukin-1 alpha (IL1a), IL1A (gene 3552); test: BSK_BE3C_IL1a: BioMAP Diversity Plus: BE3C Assay for Interleukin-1 alpha (IL1a) Biomarker Activity (AID 2283016); conditions: primary human bronchial epithelial cells; actives raise or lower the signal
In short: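 Signal from IL-1a ELISA, taken 24 h after chemical dosing of human bronchial epithelial cells, is compared with DMSO as baseline using bidirectional curve fitting.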

[6] = read-out: Monocyte Chemoattractant Protein-1 (MCP1), CCL2 (gene 6347); test: BSK_3C_MCP1: BioMAP Diversity Plus: 3C Assay for Monocyte Chemoattractant Protein-1 (MCP1) Biomarker Activity (AID 2283017); conditions: primary human endothelial cells (HUVEC); actives raise or lower the signal
In short: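 Primary human umbilical vein endothelial cells (3C system) were exposed to test chemical for 24 h, after which MCP-1 was quantified by ELISA. Activity was fitted bidirectionally against DMSO as negative control and baseline.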

[7] = read-out: Human Leukocyte Antigen - DR isotype (HLADR), HLA-DRA (gene 3122); test: BSK_3C_HLADR: BioMAP Diversity Plus: 3C Assay for Human Leukocyte Antigen - DR isotype (HLADR) Biomarker Activity (AID 2283019); conditions: primary human endothelial cells (HUVEC); actives raise or lower the signal
In short: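 Primary human umbilical vein endothelial cells (3C system) were dosed with compound and cell-surface HLA-DR was quantified by ELISA at 24 h. Activity was fitted bidirectionally against DMSO as negative control and baseline.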

[8] = read-out: Interleukin-8 (IL8), CXCL8 (gene 3576); test: BSK_3C_IL8: BioMAP Diversity Plus: 3C Assay for Interleukin-8 (IL8) Biomarker Activity (AID 2283020); conditions: primary human endothelial cells (HUVEC); actives raise or lower the signal
In short: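 Endothelial primary cells of human umbilical vein origin are dosed with chemical; after 24 h the IL-8 biomarker is measured by ELISA, and concentration–response is fitted in both directions versus DMSO.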

[9] = read-out: Monokine induced gamma interferon (MIG), CXCL9 (gene 4283); test: BSK_3C_MIG: BioMAP Diversity Plus: 3C Assay for Monokine induced gamma interferon (MIG) Biomarker Activity (AID 2283021); conditions: primary human endothelial cells (HUVEC); actives raise or lower the signal;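 as to AC50: MIG protein level measured by immunoassay in the treated endothelial cultures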
In short: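 Endothelial primary cells (human umbilical vein) are dosed with test chemical in the 3C system. MIG levels are measured by ELISA at 24 h and fitted in both directions relative to DMSO.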

[10] = biological target: human Vitamin D Receptor (VDR), VDR (gene 7421) (UniProt P11473); test: ATG_VDR_TRANS: Attagene TRANS-FACTORIAL HepG2 Assay for human Vitamin D Receptor (VDR) (AID 2283022; active = hit-call score of the fitted dose curve at least 0.9, where 1 is the maximum)
In short: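 HepG2 cells were transiently transfected with multiple GAL4-UAS reporter units, so signal reflects exogenous chimeric receptor-Gal4 activity. After 24 h compound exposure, reporter mRNA was measured by RT-PCR, fluorescent labelling and capillary electrophoresis, fitted for gain of signal versus DMSO.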

[11] = BSK_3C_SRB: Viability Assessment in the BioMAP Diversity Plus: 3C Assay (AID 2283023); conditions: primary human endothelial cells (HUVEC);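 also: fitted both ways against DMSO so a hit may be signal rise or drop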
In short: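 Primary human umbilical vein endothelial cells in the 3C system were read 24 h after compound dosing. Total protein was stained with 0.1% sulforhodamine B after 10% TCA fixation and read at 560 nm, with bidirectional fitting against DMSO as baseline.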

[12] = read-out: Matrix Metallopeptidase 1 (MMP1), MMP1 (gene 4312); test: BSK_BE3C_MMP1: BioMAP Diversity Plus: BE3C Assay for Matrix Metallopeptidase 1 (MMP1) Biomarker Activity (AID 2283024); conditions: primary human bronchial epithelial cells; actives raise or lower the signal
In short: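 MMP1 signal, measured by ELISA after a 24 h chemical exposure of human primary bronchial epithelial cells, is analysed with bidirectional fitting using DMSO as negative control.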

[13] = BSK_3C_Vis: BioMAP Diversity Plus: 3C Assay for Morphology Visualization (AID 2283025); conditions: primary human endothelial cells (HUVEC);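 also: fitted both ways so gain or loss versus DMSO counts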
In short: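 Morphology read by light microscopy serves as a background control for the multiplexed 3C assay in human umbilical vein endothelial cells, taken 24 h after dosing, with DMSO as the negative control and bidirectional curve fitting.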

[14] = read-out: Pselectin, SELP (gene 6403); test: BSK_4H_Pselectin: BioMAP Diversity Plus: 4H Assay for Pselectin Biomarker Activity (AID 2283026); conditions: primary human endothelial cells (HUVEC); actives raise or lower the signal
In short: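 Endothelial primary cells (human umbilical vein) are dosed, incubated 24 h, and assayed for surface P-selectin by ELISA; responses in either direction are fitted relative to the DMSO negative control.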

[15] = BSK_4H_SRB: Viability Assessment in the BioMAP Diversity Plus: 4H Assay (AID 2283027); conditions: primary human endothelial cells (HUVEC);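 also: cells exposed to compound for 24 h before staining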;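 as to AC50: curves fitted both ways versus DMSO so AC50 may be loss or gain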
In short: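 HUVEC, 24 h post-dose; 10% TCA fix, 0.1% SRB stain, A560 nm. Total protein = overt cytotoxicity, parallel to biomarker read. Bidirectional fit vs DMSO baseline.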

[16] = BSK_BE3C_SRB: Viability Assessment in the BioMAP Diversity Plus: BE3C Assay (AID 2283028); conditions: primary human bronchial epithelial cells;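 as to AC50: fitted both ways so AC50 may mark signal gain or loss versus DMSO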
In short: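 Human primary bronchial epithelial cells were exposed to test chemicals for 24 h. Total protein in parallel cultures was then measured by staining with 0.1% sulforhodamine B after 10% TCA fixation, with absorbance read at 560 nm. Activity was fitted bidirectionally against DMSO.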

[17] = read-out: Urokinase-type plasminogen activator receptor (uPAR), PLAUR (gene 5329); test: BSK_4H_uPAR: BioMAP Diversity Plus: 4H Assay for Urokinase-type plasminogen activator receptor (uPAR) Biomarker Activity (AID 2283030); conditions: primary human endothelial cells (HUVEC); actives raise or lower the signal
In short: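 Primary human umbilical vein endothelial cells were exposed to chemical for 24 h before cell-surface uPAR was quantified by ELISA. Activity was fitted bidirectionally against the DMSO negative control baseline.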

[18] = biological target: Retinoic acid receptor RXR-alpha (Homo sapiens) (UniProt P19793); test: ATG_RXRa_TRANS: Attagene TRANS-FACTORIAL HepG2 Assay for human Retinoid X Receptor alpha (RXRa) (AID 2283012; active = hit-call score of the fitted dose curve at least 0.9, where 1 is the maximum)
In short: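 Measures exogenous chimeric NR-GAL4 activity in transfected HepG2 liver cells after 24 h of dosing. Induced reporter mRNA was detected by RT-PCR with capillary electrophoresis, and gain of signal was analysed against DMSO.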

[19] = read-out: Monocyte Chemoattractant Protein-1 (MCP1), CCL2 (gene 6347); test: BSK_4H_MCP1: BioMAP Diversity Plus: 4H Assay for Monocyte Chemoattractant Protein-1 (MCP1) Biomarker Activity (AID 2283018); conditions: primary human endothelial cells (HUVEC); actives raise or lower the signal
In short: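 Endothelial cells from umbilical vein were treated with test chemical, then after 24 h MCP-1 levels were quantified by ELISA; endpoint values came from bidirectional fitting with DMSO as baseline of activity.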

[20] = read-out: Thrombomodulin, THBD (gene 7056); test: BSK_3C_Thrombomodulin: BioMAP Diversity Plus: 3C Assay for Thrombomodulin Biomarker Activity (AID 2283029); conditions: primary human endothelial cells (HUVEC); actives raise or lower the signal
In short: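 Endothelial cells from umbilical vein are dosed with test chemical and incubated 24 h. Thrombomodulin is then quantified by ELISA, with DMSO serving as negative control and activity baseline.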

Measured: AC50

Chain of human Retinoid X Receptor beta (RXRb), RXRB (gene 6257) (P28702 whole entry, looked up, the tested form may be a part): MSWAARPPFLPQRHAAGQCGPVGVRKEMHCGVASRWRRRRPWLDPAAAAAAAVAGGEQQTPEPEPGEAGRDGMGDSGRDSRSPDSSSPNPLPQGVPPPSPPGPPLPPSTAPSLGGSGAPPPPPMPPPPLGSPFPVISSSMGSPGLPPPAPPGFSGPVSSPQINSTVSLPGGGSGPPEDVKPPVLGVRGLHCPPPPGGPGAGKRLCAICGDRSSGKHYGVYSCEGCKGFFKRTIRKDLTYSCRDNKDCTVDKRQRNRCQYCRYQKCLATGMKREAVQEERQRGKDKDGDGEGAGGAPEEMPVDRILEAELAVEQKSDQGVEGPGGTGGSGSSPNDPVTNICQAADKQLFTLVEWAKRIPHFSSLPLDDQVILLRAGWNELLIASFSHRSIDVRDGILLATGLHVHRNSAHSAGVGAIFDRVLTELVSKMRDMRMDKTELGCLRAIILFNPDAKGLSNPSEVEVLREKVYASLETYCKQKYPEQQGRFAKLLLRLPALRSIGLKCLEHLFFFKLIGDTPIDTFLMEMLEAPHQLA
Chain of human Vitamin D Receptor (VDR), VDR (gene 7421) (P11473 whole entry, looked up, the tested form may be a part): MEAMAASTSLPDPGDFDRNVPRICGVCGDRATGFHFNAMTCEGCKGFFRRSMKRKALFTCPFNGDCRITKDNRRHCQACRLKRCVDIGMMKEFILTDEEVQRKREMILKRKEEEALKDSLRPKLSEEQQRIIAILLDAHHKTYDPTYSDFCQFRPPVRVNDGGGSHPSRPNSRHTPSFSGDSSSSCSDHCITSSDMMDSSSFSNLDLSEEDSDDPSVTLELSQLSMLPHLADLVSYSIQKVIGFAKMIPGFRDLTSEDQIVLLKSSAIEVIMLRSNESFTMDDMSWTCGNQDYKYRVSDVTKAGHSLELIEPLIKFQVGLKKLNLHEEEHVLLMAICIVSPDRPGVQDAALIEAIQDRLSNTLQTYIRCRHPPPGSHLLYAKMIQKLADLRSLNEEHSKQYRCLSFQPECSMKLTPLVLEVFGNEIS
Chain of Retinoic acid receptor RXR-alpha (Homo sapiens) (P19793 whole entry, looked up, the tested form may be a part): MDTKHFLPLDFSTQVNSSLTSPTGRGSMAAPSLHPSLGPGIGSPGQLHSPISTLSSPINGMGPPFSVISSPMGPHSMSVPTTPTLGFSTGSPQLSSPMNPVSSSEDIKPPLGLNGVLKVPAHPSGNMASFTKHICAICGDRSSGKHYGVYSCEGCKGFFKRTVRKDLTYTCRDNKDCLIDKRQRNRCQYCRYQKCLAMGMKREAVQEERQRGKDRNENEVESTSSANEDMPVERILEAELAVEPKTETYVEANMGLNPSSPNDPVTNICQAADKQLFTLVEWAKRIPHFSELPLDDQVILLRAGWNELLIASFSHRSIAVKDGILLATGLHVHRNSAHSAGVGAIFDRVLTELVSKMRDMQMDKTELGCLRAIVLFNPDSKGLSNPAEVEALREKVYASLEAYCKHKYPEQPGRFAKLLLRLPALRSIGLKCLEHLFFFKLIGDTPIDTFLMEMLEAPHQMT
Chain of human RAR-related Orphan Receptor gamma (RORg), RORC (gene 6097) (P51449 whole entry, looked up, the tested form may be a part): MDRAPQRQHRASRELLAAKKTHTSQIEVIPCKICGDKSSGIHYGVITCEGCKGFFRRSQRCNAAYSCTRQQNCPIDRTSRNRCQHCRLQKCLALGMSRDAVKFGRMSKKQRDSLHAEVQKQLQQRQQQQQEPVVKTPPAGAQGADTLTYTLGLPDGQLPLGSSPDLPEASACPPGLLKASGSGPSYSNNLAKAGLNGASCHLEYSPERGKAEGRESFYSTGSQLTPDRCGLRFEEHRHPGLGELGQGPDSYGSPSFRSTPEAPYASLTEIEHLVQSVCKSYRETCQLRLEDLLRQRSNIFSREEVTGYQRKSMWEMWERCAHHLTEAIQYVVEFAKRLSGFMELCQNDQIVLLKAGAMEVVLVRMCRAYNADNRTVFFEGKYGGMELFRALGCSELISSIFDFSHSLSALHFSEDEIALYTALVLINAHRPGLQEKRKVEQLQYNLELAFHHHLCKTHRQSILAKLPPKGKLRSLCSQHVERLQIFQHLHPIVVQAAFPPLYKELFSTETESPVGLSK
Chain of human Thyroid Receptor alpha (THRa1), THRA (gene 7067) (P10827 whole entry, looked up, the tested form may be a part): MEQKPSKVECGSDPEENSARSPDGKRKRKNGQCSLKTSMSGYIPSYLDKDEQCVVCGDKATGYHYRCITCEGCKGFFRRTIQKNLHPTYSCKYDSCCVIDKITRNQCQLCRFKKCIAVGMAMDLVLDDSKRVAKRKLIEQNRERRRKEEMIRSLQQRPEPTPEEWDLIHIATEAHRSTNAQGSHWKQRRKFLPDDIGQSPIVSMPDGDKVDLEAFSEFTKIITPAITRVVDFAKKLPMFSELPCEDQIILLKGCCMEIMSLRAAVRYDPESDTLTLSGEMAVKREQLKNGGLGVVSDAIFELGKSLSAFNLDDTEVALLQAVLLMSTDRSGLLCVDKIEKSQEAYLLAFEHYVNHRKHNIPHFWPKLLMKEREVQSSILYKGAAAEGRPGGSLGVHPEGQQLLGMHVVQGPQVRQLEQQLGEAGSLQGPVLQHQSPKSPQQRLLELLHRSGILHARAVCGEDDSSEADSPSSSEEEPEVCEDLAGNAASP
Chain of E-selectin (Homo sapiens) (P16581 whole entry, looked up): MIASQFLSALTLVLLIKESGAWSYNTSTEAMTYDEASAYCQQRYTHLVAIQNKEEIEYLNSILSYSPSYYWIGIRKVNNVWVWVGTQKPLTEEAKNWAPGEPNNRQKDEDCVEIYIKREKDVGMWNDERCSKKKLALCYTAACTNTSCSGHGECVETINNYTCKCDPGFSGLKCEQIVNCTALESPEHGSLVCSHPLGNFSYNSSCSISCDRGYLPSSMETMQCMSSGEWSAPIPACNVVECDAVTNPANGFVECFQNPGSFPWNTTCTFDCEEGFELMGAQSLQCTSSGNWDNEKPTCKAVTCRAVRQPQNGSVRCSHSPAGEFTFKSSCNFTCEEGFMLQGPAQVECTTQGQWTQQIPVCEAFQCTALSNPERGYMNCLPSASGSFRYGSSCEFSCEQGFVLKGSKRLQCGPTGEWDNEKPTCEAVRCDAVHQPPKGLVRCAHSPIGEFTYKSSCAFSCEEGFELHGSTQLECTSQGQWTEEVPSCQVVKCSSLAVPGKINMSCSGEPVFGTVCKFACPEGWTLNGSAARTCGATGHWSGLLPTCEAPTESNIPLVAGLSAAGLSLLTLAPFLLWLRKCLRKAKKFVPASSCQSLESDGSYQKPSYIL

O=c1[nH]sc2ccccc12
active: [4] 13.5 µM | [5] 27.7 µM | [6] 11.7 µM | [7] 5.39 µM | [8] 14.4 µM | [9] 28.9 µM | [11] 13.8 µM | [12] 26 µM | [13] 5.31 µM | [14] 5.54 µM | [15] 20 µM | [16] 37.1 µM | [17] 20 µM
inactive: [1] | [2] | [3] | [10]

O=C1CCC(C2CCCCC2)CC1
active: [12] 12.6 µM
not listed: [15]
inactive: all other assays above

CCCCCCCCCCCCO
active: [4] 31 µM | [5] 19.8 µM | [6] 31 µM | [7] 31.3 µM | [11] 31.2 µM | [13] 38.4 µM | [14] 34.2 µM | [15] 31.1 µM | [16] 31.9 µM | [17] 30.9 µM
inactive: [1] | [18] | [2] | [3] | [9] | [12]

CN1C(=O)CC[C@H]1c1cccnc1
not listed: [3] | [10] | [15] | [18] | [20]
inactive: all other assays above

NCc1cccc(C2CCN(C(=O)c3ccc(C#Cc4ccccc4F)o3)CC2)c1
active: [4] 35.6 µM | [5] 15 µM | [6] 20.8 µM | [19] 20 µM | [7] 11.3 µM | [9] 36.2 µM | [11] 11 µM | [12] 28.2 µM | [13] 13.3 µM | [14] 13.3 µM | [16] 15.4 µM | [17] 23.2 µM
inactive: [1] | [18] | [2] | [3] | [10]

O=C(O)Cc1cc(I)c(Oc2ccc(O)c(I)c2)c(I)c1
active: [5] 25.5 µM | [12] 6.29 µM | [13] 14.5 µM | [17] 23.3 µM
not listed: [2] | [3] | [15]
inactive: all other assays above

C[C@]12CC[C@@H]3c4ccc(O)cc4CC[C@H]3[C@@H]1CC[C@H]2O
active: [4] 8.58 µM | [6] 14.3 µM | [7] 21.3 µM | [11] 12.4 µM | [13] 20.7 µM | [17] 12.8 µM
not listed: [8] | [15] | [19]
inactive: all other assays above

O=C1O[C@H]([C@@H](O)CO)C(O)=C1O
active: [18] 26.6 µM | [2] 35.9 µM
inactive: [1] | [18] | [2] | [3] | [4] | [5] | [6] | [19] | [7] | [9] | [11] | [12] | [13] | [14] | [16] | [20] | [17]

CCCCCCCC[Si](OCC)(OCC)OCC
active: [2] 26.8 µM | [4] 17.5 µM | [6] 31.2 µM | [19] 29.5 µM | [7] 23.3 µM | [11] 31.4 µM | [15] 32.8 µM | [20] 21 µM | [17] 33.2 µM
inactive: [18] | [2] | [3] | [5] | [9] | [10] | [12] | [13] | [14] | [16]

CCO[Si](CCCNC(N)=O)(OCC)OCC
not listed: [3]
inactive: all other assays above

CC(C)(O)c1ccc(CNC(=O)c2cccnc2Oc2ccc3nonc3c2)cc1
not listed: [3] | [8] | [19] | [20]
inactive: all other assays above

CCCCCc1ccc(N)cc1
active: [7] 14.5 µM | [11] 17.8 µM | [17] 7.58 µM
not listed: [1] | [8] | [15]
inactive: all other assays above
